Assay [1] addresses Lysosomal acid glucosylceramidase (Homo sapiens) (UniProt P04062). As to the kind of experiment: Glucocerebrosidase-p2 (AID 348; in the data active = potency below about 10 µM; also: potency is read from the fitted curve at half-maximal effect). Particulars: purified GBA, blue fluorogenic substrate, 40 min. In outline:
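Normal human glucocerebrosidase (0.2 nM) with blue fluorogenic substrate (80 uM final) in citrate/phosphate pH 5.9 with 10mM sodium taurocholate, 0.01% tween-20; 40 min RT, NaOH/glycine stop; fluorescence Ex 365/Em 440; AC50 from a titration from 0.6 nM upwards.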

Assay [2] can be described thus: AP1 Signaling Pathway (AID 357).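 Also: ME-180 reporter cells stimulated with EGF at its EC50 level; % is scaled to controls: 0 for no effect and ±100 for the full control effect.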 The following applies: ME-180 AP-1-bla reporter, EGF-induced, beta-lactamase ratio, 5 h; at 7.69 µM (top of the series) unless noted. In outline: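 Modulation of EGF-driven AP-1 transcription was assessed with a beta-lactamase reporter in ME-180 cells. Compound and EC50 EGF were co-incubated 5 hours at 37 °C before 2.5-hour CCF4 loading at room temperature and dual-emission reading.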

Assay [3] concerns the target Cytochrome P450 1A2 (Homo sapiens) (UniProt P05177). Nature of the assay: p450-cyp1a2 (AID 410; calls by dose curve; also: potency is read from the fitted curve at half-maximal effect;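 as to activity change, negative = inhibition: -100% = full effect of reference inhibitor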). Particulars: recombinant CYP1A2, luciferin-ME demethylation, luminescence; series mostly up to 11.4 µM. A digest of the protocol: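 O-Demethylation of luciferin 6' methyl ether by human CYP1A2 is monitored as luciferase luminescence. Substrate sits at Km (100uM); enzyme is 20nM. Values are scaled to 57 uM furafylline as maximal inhibition.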

Assay [4] can be described thus: NFAT Signaling Pathway (AID 444).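 Also: carbachol stimulus at about its EC50 of 1 µM final; % is scaled to controls: 0 for no effect and ±100 for the full control effect.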 Particulars: Jurkat NFAT-bla M1, carbachol, beta-lactamase ratio, 5 h; at 7.69 µM (top of the series) unless noted. In outline:
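Jurkat cells carrying an NFAT-driven β-lactamase reporter and co-transfected muscarinic M1 receptor were treated with compound plus carbachol (1 uM final, an EC50 level) for 5 h at 37 °C. CCF4 loading followed for 1 h at RT; 460/530 nm ratio gave %activity.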

Assay [5] can be described thus: Stat Signaling Pathway (AID 446).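 Also: ME-180 cervical cancer cells given 40 pM IL-6 alongside compound; SIE-controlled beta-lactamase reporter measured as 460/530 nm FRET emission ratio; % is scaled to controls: 0 for no effect and ±100 for the full control effect.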 The following applies: ME-180 (cervical carcinoma) SIE beta-lactamase reporter, IL-6 stimulated, 5 h; at 7.69 µM (top of the series) unless noted. In outline:
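Compound effects on IL-6-induced STAT reporter activity were measured in ME-180 cells. After overnight culture, cells were co-treated with 40 pM IL-6 for 5 hrs before beta-lactamase substrate loading at room temperature.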

The target in assay [6] is Glucocorticoid receptor (Homo sapiens) (UniProt P04150). As to the kind of experiment: GR-GFP Redistribution (AID 450;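 active = compounds whose dose series gives a full or clear partial fitted curve of increased nuclear translocation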; also: potency is read from the fitted curve at half-maximal effect). Particulars: U2OS GR-GFP nuclear translocation, laser cytometry, 2 h.
Chain of Glucocorticoid receptor (Homo sapiens) (P04150 whole entry, looked up): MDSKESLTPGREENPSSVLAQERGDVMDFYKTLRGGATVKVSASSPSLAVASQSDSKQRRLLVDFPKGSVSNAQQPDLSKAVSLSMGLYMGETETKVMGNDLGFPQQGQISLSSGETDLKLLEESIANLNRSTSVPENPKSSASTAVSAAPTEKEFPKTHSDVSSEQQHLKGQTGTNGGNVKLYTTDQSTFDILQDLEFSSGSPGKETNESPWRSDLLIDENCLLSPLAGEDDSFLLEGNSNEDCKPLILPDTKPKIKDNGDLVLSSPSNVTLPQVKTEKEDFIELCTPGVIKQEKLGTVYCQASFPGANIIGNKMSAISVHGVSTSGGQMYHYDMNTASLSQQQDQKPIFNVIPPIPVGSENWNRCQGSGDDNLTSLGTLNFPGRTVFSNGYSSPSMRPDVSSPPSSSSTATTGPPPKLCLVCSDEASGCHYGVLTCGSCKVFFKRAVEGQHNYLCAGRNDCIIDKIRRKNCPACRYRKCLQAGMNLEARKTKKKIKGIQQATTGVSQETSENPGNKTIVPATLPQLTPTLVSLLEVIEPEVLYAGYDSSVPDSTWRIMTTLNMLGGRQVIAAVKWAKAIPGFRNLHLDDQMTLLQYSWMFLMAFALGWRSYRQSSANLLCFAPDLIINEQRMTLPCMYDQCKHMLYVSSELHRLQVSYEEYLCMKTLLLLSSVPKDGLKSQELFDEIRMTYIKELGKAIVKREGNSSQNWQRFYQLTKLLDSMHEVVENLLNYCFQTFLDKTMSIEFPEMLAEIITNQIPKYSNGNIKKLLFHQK
Assay [7] shares this target. Nature of the assay: GR-EFC Redistribution (AID 451; calls by dose curve; also: potency is read from the fitted curve at half-maximal effect). Particulars: CHO-K1 GR-EFC translocation, beta-gal luminescence, 2 h. A digest of the protocol:
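CHO-K1 cells stably expressing nuclear-localized β-gal enzyme acceptor and GR fused C-terminally to the enzyme donor fragment; ligand-driven nuclear translocation restores β-gal by complementation. Compounds titrated up to 46 uM final, 2 h at 37 °C; luminescence read.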

In assay [8] the target is Mitogen-activated protein kinase 10 (Mus musculus) (UniProt Q61831). As to the kind of experiment: JNK3 AlphaScreen Assay (AID 530).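 Also: kinase came from lysate of stimulated human HepG2 cells; signal reports phosphorylation of biotinylated GST-cJun 1-79 at Ser73 with 10 µM ATP; % is scaled to controls: 0 for no effect and ±100 for the full control effect.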 Particulars: JNK3 lysate, c-Jun phosphorylation; series mostly up to 11.4 µM. A digest of the protocol:
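Phosphorylation of biotinylated GST-cJun(1-79) at Ser73 is measured by AlphaScreen proximity luminescence. Enzyme is JNK3 in HepG2 lysates activated with interleukin-1beta and tumor necrosis factor alpha; ATP is 10 uM final.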
(Alpha assays give light when donor and acceptor beads are brought close together.)

The target of assay [9] is 3',5'-cyclic-AMP phosphodiesterase 4B (Homo sapiens) (UniProt Q07343). As to the kind of experiment: qHTS Assay for Inhibitors of PDE-IV (AID 607; active = well fitted activation curve with a large enough effect in the main read-out, with a control signal flat, not every such curve was filed as active; also: % of control where 0% means no effect). Particulars: HEK293 ACTOne CNG channel cells, membrane potential fluorescence; series mostly up to 22.9 µM. In outline:
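ACTOne HEK293 cells carry a modified cAMP-gated CNG channel and express endogenous PDE4; plated 1000 cells/well, compounds up to 22.9 uM final. Membrane-potential dye fluorescence (ex 535/em 590) was read; parental cells received 10 uM forskolin + 100 uM RO 20-1724.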
Background: qHTS replaces the single test concentration by a dilution series.

In assay [10] the target is Cytochrome P450 2C19 (Homo sapiens) (UniProt P33261). As to the kind of experiment: qHTS Assay for Inhibitors and Substrates of Cytochrome P450 2C19 (AID 899; active = well fitted inhibition curve with a large enough effect; also: nearly all actives have a fitted effect of over 60% in size; also: potency is read from the fitted curve at half-maximal effect). Particulars: recombinant CYP2C19, luciferin-H EGE luminescence; series mostly up to 11.4 µM. In outline: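 In 50mM KPO4, the reaction held 5nM enzyme and KM-level (10uM) Luciferin-H EGE; it ran 60 min at 37C after NADPH regeneration and a 10 min compound preincubation. Luminescence values were scaled to 57uM ketoconazole as complete inhibition.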
Chain of Cytochrome P450 2C19 (Homo sapiens) (P33261 whole entry, looked up): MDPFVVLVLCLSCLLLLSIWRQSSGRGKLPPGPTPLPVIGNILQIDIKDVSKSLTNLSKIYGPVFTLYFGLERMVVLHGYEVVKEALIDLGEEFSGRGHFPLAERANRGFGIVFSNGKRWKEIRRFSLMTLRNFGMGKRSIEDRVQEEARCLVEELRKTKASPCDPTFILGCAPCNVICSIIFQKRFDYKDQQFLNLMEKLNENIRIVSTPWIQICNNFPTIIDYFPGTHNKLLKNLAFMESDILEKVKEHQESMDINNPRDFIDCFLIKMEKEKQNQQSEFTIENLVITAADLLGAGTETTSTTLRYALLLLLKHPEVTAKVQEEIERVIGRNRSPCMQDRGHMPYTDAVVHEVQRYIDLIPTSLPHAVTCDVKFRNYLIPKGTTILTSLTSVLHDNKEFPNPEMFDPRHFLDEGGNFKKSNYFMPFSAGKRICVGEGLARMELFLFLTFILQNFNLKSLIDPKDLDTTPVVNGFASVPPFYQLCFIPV

In assay [11] the target is Cytochrome P450 2D6 (Homo sapiens) (UniProt P10635). Nature of the assay: qHTS Assay for Inhibitors and Substrates of Cytochrome P450 2D6 (AID 891; active = well fitted inhibition curve with a large enough effect;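 also: luciferin methyl ether substrate demethylated by CYP2D6 with NADPH regeneration; % is scaled to controls: 0 for no effect and ±100 for the full control effect; nearly all actives have a fitted effect of over 60% in size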). The following applies: recombinant CYP2D6, luciferin-ME EGE luminescence; series mostly up to 11.4 µM. In outline:
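Luminescent read-out of luciferin formed by 5 nM human CYP2D6 demethylating 30 uM Luciferin-ME EGE (Km level) over 60 min at room temperature after NADPH regeneration addition. Data normalized to full inhibition by 1.43 uM quinidine.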

Records with an inconclusive call do not appear. Active and inactive are the calls of the source. Unless noted, calls follow the shape of the dose curve; as a rule, active = well fitted curve in either direction with a large enough effect (not every such curve was filed as active); inconclusive = small, poorly fitted or top-dose-only effect, or another doubt; inactive = flat fitted curve, though single readings scatter. Some results are limits rather than exact numbers.

Here are results for seven molecules from PubChem BioAssay (NCATS).

Chain of Cytochrome P450 1A2 (Homo sapiens) (P05177 whole entry, looked up): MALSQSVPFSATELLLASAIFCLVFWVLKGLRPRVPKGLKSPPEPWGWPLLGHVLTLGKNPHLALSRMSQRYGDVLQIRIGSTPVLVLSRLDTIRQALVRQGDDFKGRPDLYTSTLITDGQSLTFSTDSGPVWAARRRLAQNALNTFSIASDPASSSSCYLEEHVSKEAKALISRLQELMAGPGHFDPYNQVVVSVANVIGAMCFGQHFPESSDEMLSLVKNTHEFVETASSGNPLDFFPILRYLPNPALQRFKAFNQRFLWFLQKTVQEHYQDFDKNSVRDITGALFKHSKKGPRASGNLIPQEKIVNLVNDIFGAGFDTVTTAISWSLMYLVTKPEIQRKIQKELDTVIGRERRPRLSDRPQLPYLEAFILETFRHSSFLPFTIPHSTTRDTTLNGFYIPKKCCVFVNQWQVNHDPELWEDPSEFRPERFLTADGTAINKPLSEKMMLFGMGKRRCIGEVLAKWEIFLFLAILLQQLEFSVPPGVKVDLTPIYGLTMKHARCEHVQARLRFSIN
Chain of Lysosomal acid glucosylceramidase (Homo sapiens) (P04062 whole entry, looked up): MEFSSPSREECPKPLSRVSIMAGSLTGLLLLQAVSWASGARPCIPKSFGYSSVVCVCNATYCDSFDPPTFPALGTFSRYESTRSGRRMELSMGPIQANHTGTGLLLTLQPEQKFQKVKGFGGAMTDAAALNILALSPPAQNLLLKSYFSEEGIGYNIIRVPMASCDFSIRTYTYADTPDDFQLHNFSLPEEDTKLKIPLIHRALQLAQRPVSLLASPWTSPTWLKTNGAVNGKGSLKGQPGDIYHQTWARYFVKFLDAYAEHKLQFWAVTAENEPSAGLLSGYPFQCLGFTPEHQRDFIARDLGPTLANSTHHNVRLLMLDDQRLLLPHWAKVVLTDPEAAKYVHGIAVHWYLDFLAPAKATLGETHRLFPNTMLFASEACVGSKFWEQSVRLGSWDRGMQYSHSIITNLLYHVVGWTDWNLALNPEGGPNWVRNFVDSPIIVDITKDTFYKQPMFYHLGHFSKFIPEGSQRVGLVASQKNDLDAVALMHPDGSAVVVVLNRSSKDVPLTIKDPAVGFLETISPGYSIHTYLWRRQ
Chain of 3',5'-cyclic-AMP phosphodiesterase 4B (Homo sapiens) (Q07343 whole entry, looked up): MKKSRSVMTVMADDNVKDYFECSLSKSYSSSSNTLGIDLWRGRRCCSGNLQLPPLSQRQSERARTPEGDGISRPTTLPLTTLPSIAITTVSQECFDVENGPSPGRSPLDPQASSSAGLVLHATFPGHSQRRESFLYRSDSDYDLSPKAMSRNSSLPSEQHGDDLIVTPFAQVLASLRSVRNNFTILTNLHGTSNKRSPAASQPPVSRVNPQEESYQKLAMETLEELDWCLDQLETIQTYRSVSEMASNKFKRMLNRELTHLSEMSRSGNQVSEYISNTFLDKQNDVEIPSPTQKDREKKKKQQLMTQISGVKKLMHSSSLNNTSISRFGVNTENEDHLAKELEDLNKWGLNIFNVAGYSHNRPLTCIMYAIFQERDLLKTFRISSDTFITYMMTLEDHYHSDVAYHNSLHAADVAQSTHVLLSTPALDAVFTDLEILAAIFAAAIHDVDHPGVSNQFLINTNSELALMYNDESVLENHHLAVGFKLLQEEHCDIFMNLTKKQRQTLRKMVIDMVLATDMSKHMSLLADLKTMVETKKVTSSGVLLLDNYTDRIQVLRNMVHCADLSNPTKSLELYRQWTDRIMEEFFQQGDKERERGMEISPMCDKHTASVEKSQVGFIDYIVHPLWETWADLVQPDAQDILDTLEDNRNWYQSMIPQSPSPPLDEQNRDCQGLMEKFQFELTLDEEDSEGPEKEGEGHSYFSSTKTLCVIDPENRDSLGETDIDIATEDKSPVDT
Chain of Cytochrome P450 2D6 (Homo sapiens) (P10635 whole entry, looked up): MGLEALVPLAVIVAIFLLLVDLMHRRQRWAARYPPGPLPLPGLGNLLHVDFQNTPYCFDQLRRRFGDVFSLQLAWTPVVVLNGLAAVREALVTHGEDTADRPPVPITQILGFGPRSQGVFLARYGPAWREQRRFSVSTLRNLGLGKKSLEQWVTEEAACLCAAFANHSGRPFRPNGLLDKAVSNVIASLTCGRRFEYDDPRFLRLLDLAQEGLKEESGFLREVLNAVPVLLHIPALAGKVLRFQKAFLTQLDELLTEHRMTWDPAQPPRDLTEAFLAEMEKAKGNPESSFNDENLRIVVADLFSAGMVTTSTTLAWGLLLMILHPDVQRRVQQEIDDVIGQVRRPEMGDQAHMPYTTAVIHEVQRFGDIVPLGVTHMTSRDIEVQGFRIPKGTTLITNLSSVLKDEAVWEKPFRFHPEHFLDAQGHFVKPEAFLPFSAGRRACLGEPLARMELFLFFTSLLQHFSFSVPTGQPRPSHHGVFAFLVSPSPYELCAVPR

As to `N#C[C@H](c1ccccc1)N1CCCN([C@@H](C#N)c2ccccc2)C1c1ccccc1O` (some centres not stated), the Potency in [1] was > 11.4 µM (inactive); in [3], 3.98 µM (active); in assay [6] it was > 46 µM (inactive); in [7], > 9.22 µM (inactive); in assay [10], 0.251 µM (active). Also, the activity change, negative = inhibition in assay [2] is 8.03% (inactive); in [4] it was -26.1% (inactive). Moreover, in [5], the activity, negative = inhibition was 6.35% (inactive). In addition, the Potency entry in [8] and in assay [9] was “inactive” in each case.

Regarding `C[C@@H]1O[C@@H](O)[C@@H](O)[C@H](O)[C@H]1O`, the Potency in assay [1] was > 11.4 µM (inactive); in [6] it was > 46 µM (inactive); in [7], > 9.22 µM (inactive). In addition, the activity change, negative = inhibition is -1.53% (inactive) in assay [2] and 13.9% (inactive) in assay [4]. The Potency entry in assay [3], in assay [8], in assay [9] and in [10] was “inactive” throughout. In addition, the activity, negative = inhibition in assay [5] was 6.79% (inactive).

On to `C/C(=N\NC(=O)c1ccncc1)c1ccc2ccccc2c1O`, for which the Potency is > 11.4 µM (inactive) in assay [1]; 3.98 µM (active) in assay [3]; > 46 µM (inactive) in [6]; > 9.22 µM (inactive) in assay [7]; 0.501 µM (active) in [10]. The figures for the activity change, negative = inhibition in assay [2] and in assay [4] were 7.91% (inactive) and -7.25% (inactive), respectively. Further, the activity, negative = inhibition in [5] is -3.43% (inactive). Moreover, the Potency entry in [8] and in assay [9] was “inactive” each time.

As for `Nc1ccc2[nH]cc(CCC(=O)O)c2c1`, the Potency in assay [1] is > 11.4 µM (inactive); in assay [6], > 46 µM (inactive); in assay [7], > 9.22 µM (inactive). For the same molecule, the activity change, negative = inhibition in [2] was 4.94% (inactive); in assay [4] it was 4.67% (inactive). The Potency entry in assay [3], in [8], in assay [9] and in assay [10] was “inactive” each time. Besides, the activity, negative = inhibition in [5] was 6.65% (inactive).

Take `CCCCC[C@@H](O)[C@@H]1C(=O)O[C@@H](C)[C@@H](O)\C=C/C=C\C=C/C=C\C=C(\C)[C@H](O)C[C@H](O)C[C@H](O)C[C@H](O)C[C@H](O)C[C@H](O)C[C@@H]1O`: the Potency was > 11.4 µM (inactive) in [1], > 46 µM (inactive) in assay [6], > 9.22 µM (inactive) in [7] and 3.98 µM (active) in [10]. Also, the activity change, negative = inhibition was -1.52% (inactive) in [2], 3.3% [at 2.29 µM] (inactive) in assay [3] and -11.4% (inactive) in assay [4]. Besides, the activity, negative = inhibition in [5] is 11% (inactive). Moreover, the Potency result in [8], in assay [9] and in [11] was “inactive” each time.

In the case of `O=S(=O)(O)c1cc(O)c2c(N=Cc3ccccc3O)cc(S(=O)(=O)O)cc2c1`, the Potency in assay [1] is > 11.4 µM (inactive); in [6] it was > 46 µM (inactive); in [7] it was > 9.22 µM (inactive); in assay [10], 1.58 µM (active). Also, the activity change, negative = inhibition in [2] is -14.5% (inactive); in [3], -23.7% [at 2.29 µM] (inactive); in assay [4], 8.24% (inactive). For the same molecule, the activity, negative = inhibition in assay [5] was -1.77% (inactive). The Potency result in assay [8] and in assay [9] was “inactive” in each case.

In the case of `O=C(O)CC1(C(=O)O)CCCCC1`, the Potency in assay [1] was > 11.4 µM (inactive); in assay [6] it was > 46 µM (inactive); in assay [7], > 9.22 µM (inactive). For the same molecule, the activity change, negative = inhibition was -1.19% (inactive) in assay [2], 5.1% [at 2.29 µM] (inactive) in assay [3] and 7.95% (inactive) in assay [4]. In addition, the activity, negative = inhibition in assay [5] was 1.85% (inactive). For the same molecule, the Potency entry in assay [8], in [9], in assay [11] and in assay [10] was “inactive” in each case.
